In PubChem BioAssay AID720597 (Broad Institute, 2013):
Measured potencies and affinities stand elsewhere. Activity calls are given as the source filed them.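 The calls were made as follows: active = fitted half-maximal dose no more than twice the top valid tested dose, for compounds that lower signal; inconclusive = fit invalid, or curve flat with activity between -70 and -30; inactive = potency past limit, curve flat within ±30, or signal increasing.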

Target: NAD-dependent protein deacylase sirtuin-5, mitochondrial (Homo sapiens) (UniProt Q9NXA8)
Sequence (Q9NXA8 whole entry, looked up): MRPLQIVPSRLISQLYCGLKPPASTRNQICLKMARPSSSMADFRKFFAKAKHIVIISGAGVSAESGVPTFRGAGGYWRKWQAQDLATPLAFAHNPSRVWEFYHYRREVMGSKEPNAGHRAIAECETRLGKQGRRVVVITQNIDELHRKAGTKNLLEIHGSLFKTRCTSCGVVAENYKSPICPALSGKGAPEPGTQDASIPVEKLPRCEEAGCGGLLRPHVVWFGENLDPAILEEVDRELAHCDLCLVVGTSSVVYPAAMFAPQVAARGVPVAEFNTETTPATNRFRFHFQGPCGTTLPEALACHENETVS
Assay: SIRT5 deacylase inhibitors, dose response, biochemical, fluorescence imaging, cherry-pick, set 6 (AID 720597);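 also: lower AMC signal can also come from blocking the trypsin step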
Details: Purified SirT5, succinyl-peptide-AMC/trypsin fluorescence; series mostly up to 15 µM

outcome, inactive:
C[C@@H]1CN([C@@H](C)CO)C(=O)Cc2cc(NS(=O)(=O)c3ccccc3)ccc2O[C@H]1CN(C)CC1CCCCC1
COc1ccc(S(=O)(=O)N(C)C[C@@H]2OCCCC[C@H](C)Oc3ccc(NS(=O)(=O)c4ccc(F)cc4)cc3C(=O)N([C@H](C)CO)C[C@H]2C)cc1
CC(C)CC#Cc1ccc2c(c1)O[C@H](CN(C)C(=O)CC1CC1)[C@@H](C)CN([C@@H](C)CO)S2(=O)=O
CC(C)C#Cc1cnc2c(c1)C(=O)N([C@@H](C)CO)C[C@H](C)[C@H](CN(C)C(=O)c1ccccc1)O2
C[C@H](CO)N1C[C@H](C)[C@H](CN(C)S(=O)(=O)c2cccc(F)c2)Oc2ncc(C#CC3CCCCC3)cc2C1=O
C[C@H]1CN([C@@H](C)CO)S(=O)(=O)c2ccc(C#Cc3ccc(F)cc3)cc2O[C@@H]1CN(C)S(C)(=O)=O
COc1ccc(S(=O)(=O)N(C)C[C@H]2OCCCC[C@H](C)Oc3ccc(NS(=O)(=O)c4ccc(F)cc4)cc3C(=O)N([C@@H](C)CO)C[C@@H]2C)cc1
CCC(=O)NC[C@H]1[C@@H](c2ccccc2)[C@H](CO)N1C(=O)C1CCC1
C[C@H](CO)N1C[C@H](C)[C@H](CN(C)Cc2ccc(Cl)c(Cl)c2)Oc2ccc(NC(=O)CCCCCC(=O)Nc3ccccc3N)cc2C1=O
COc1ccc(S(=O)(=O)N(C)C[C@H]2OCCCC[C@H](C)Oc3ccc(NS(=O)(=O)c4ccc(C)cc4)cc3C(=O)N([C@@H](C)CO)C[C@H]2C)cc1
O=C(NCC[C@@H]1CC[C@@H](NS(=O)(=O)c2cccc(F)c2)[C@H](CO)O1)C1CCOCC1
O=S(=O)(c1ccc(F)cc1)N1CCCCN2[C@H](CO)[C@@H](c3ccc(-c4ccccc4F)cc3)[C@H]2C1
CC(=O)N(C)C[C@@H]1Oc2ncc(C#Cc3cccc(F)c3)cc2C(=O)N([C@H](C)CO)C[C@H]1C
COCC(=O)N1C[C@@H](C)[C@@H](OC)CN(C)C(=O)c2cc(NC(=O)c3cc(C)on3)ccc2OC[C@H]1C
